# Data: the supplement of paper PMC4466140
# What was measured:
# Experiment in all cases: SPOT peptide array binding signal intensity (averaged, normalized) (arbitrary units (background-subtracted, floor 0; scale differs between SH3 domains)); higher = stronger binding of the SH3 domain to the peptide
# AgAbp1 = molecular target: AgAbp1
# In short: (§1)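 E. coli BL21(DE3) was used to express GST-fused SH3 domains from four yeast species, which were then purified on glutathione Sepharose. These were incubated at 10 μg/ml in TBS-based blocking buffer overnight at 4°C on cellulose membranes carrying synthetic 15-mer peptides, in which cysteines were replaced by serines. Binding signal is the replicate average of normalized, background-subtracted spot intensity, in arbitrary units that differ between domains.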
# AgBbc1 = molecular target: AgBbc1
# In short: as §1
# AgBem1-D1 = molecular target: AgBem1-D1
# In short: as §1
# AgBzz1-D1 = molecular target: AgBzz1-D1
# In short: as §1
# AgBzz1-D2 = molecular target: AgBzz1-D2
# In short: as §1
# AgCyk3 = molecular target: AgCyk3
# In short: as §1
# AgFus1 = molecular target: AgFus1
# In short: as §1
# AgHof1 = molecular target: AgHof1
# In short: as §1
# AgHse1 = molecular target: AgHse1
# In short: as §1
# AgLsb1 = molecular target: AgLsb1
# In short: as §1
# AgLsb4 = molecular target: AgLsb4
# In short: as §1
# AgMyo5 = molecular target: AgMyo5
# In short: as §1
# AgNbp2 = molecular target: AgNbp2
# In short: as §1
# AgRvs167 = molecular target: AgRvs167
# In short: as §1
# AgSho1 = molecular target: AgSho1
# In short: as §1
# AgSla1-D1-D2 = molecular target: AgSla1-D1-D2
# In short: as §1
# AgSla1-D3 = molecular target: AgSla1-D3
# In short: as §1
# CaAbp1-D1 = molecular target: CaAbp1-D1
# In short: as §1
# CaAbp1-D2 = molecular target: CaAbp1-D2
# In short: as §1
# CaBbc1 = molecular target: CaBbc1
# In short: as §1
# CaBem1-D1 = molecular target: CaBem1-D1
# In short: as §1
# CaBzz1-D1 = molecular target: CaBzz1-D1
# In short: as §1
# CaBzz1-D2 = molecular target: CaBzz1-D2
# In short: as §1
# CaCyk3 = molecular target: CaCyk3
# In short: as §1
# CaFus1 = molecular target: CaFus1
# In short: as §1
# CaHof1 = molecular target: CaHof1
# In short: as §1
# CaHse1 = molecular target: CaHse1
# In short: as §1
# CaLsb1 = molecular target: CaLsb1
# In short: as §1
# CaLsb4 = molecular target: CaLsb4
# In short: as §1
# CaMyo5 = molecular target: CaMyo5
# In short: as §1
# CaNbp2 = molecular target: CaNbp2
# In short: as §1
# CaRvs167 = molecular target: CaRvs167
# In short: as §1
# CaRvs167-3 = molecular target: CaRvs167-3
# In short: as §1
# CaSho1 = molecular target: CaSho1
# In short: as §1
# CaSla1-D1-D2 = molecular target: CaSla1-D1-D2
# In short: as §1
# CaSla1-D3 = molecular target: CaSla1-D3
# In short: as §1
# ScAbp1 = molecular target: ScAbp1
# In short: as §1
# ScBbc1 = molecular target: ScBbc1
# In short: as §1
# ScBem1-D1 = molecular target: ScBem1-D1
# In short: as §1
# ScBzz1-D1 = molecular target: ScBzz1-D1
# In short: as §1
# ScBzz1-D2 = molecular target: ScBzz1-D2
# In short: as §1
# ScCyk3 = molecular target: ScCyk3
# In short: as §1
# ScFus1 = molecular target: ScFus1
# In short: as §1
# ScHof1 = molecular target: ScHof1
# In short: as §1
# ScHse1 = molecular target: ScHse1
# In short: as §1
# ScLsb1 = molecular target: ScLsb1
# In short: as §1
# ScLsb2 = molecular target: ScLsb2
# In short: as §1
# ScLsb3 = molecular target: ScLsb3
# In short: as §1
# ScLsb4 = molecular target: ScLsb4
# In short: as §1
# ScMyo3 = molecular target: ScMyo3
# In short: as §1
# ScMyo5 = molecular target: ScMyo5
# In short: as §1
# ScNbp2 = molecular target: ScNbp2
# In short: as §1
# ScPex13 = molecular target: ScPex13
# In short: as §1
# ScRvs167 = molecular target: ScRvs167
# In short: as §1
# ScSho1 = molecular target: ScSho1
# In short: as §1
# ScSla1-D1-D2 = molecular target: ScSla1-D1-D2
# In short: as §1
# ScSla1-D3 = molecular target: ScSla1-D3
# In short: as §1
# SpAbp1-D1 = molecular target: SpAbp1-D1
# In short: as §1
# SpBbc1 = molecular target: SpBbc1
# In short: as §1
# SpBzz1-D1 = molecular target: SpBzz1-D1
# In short: as §1
# SpBzz1-D2 = molecular target: SpBzz1-D2
# In short: as §1
# SpCyk3 = molecular target: SpCyk3
# In short: as §1
# SpHof1 = molecular target: SpHof1
# In short: as §1
# SpHof1-2 = molecular target: SpHof1-2
# In short: as §1
# SpHof1-3 = molecular target: SpHof1-3
# In short: as §1
# SpHse1 = molecular target: SpHse1
# In short: as §1
# SpLsb1 = molecular target: SpLsb1
# In short: as §1
# SpLsb4 = molecular target: SpLsb4
# In short: as §1
# SpMyo1 = molecular target: SpMyo1
# In short: as §1
# SpNbp2 = molecular target: SpNbp2
# In short: as §1
# SpPex13 = molecular target: SpPex13
# In short: as §1
# SpRvs167 = molecular target: SpRvs167
# In short: as §1
# SpSla1-D1-D2 = molecular target: SpSla1-D1-D2
# In short: as §1
# SpSla1-D3 = molecular target: SpSla1-D3
# In short: as §1
binder,measurement,setting,value
AATTSTPPLPRRRAT,SPOT peptide array binding signal intensity,AgAbp1,73
same,SPOT peptide array binding signal intensity,AgBbc1,800
same,SPOT peptide array binding signal intensity,AgBem1-D1,≤ 0
same,SPOT peptide array binding signal intensity,AgBzz1-D1,188
same,SPOT peptide array binding signal intensity,AgBzz1-D2,53.5
same,SPOT peptide array binding signal intensity,AgCyk3,3
same,SPOT peptide array binding signal intensity,AgFus1,5
same,SPOT peptide array binding signal intensity,AgHof1,142
same,SPOT peptide array binding signal intensity,AgHse1,21
same,SPOT peptide array binding signal intensity,AgLsb1,464
same,SPOT peptide array binding signal intensity,AgLsb4,5320
same,SPOT peptide array binding signal intensity,AgMyo5,12.5
same,SPOT peptide array binding signal intensity,AgNbp2,≤ 0
same,SPOT peptide array binding signal intensity,AgRvs167,591
same,SPOT peptide array binding signal intensity,AgSho1,≤ 0
same,SPOT peptide array binding signal intensity,AgSla1-D1-D2,6
same,SPOT peptide array binding signal intensity,AgSla1-D3,≤ 0
same,SPOT peptide array binding signal intensity,CaAbp1-D1,142
same,SPOT peptide array binding signal intensity,CaAbp1-D2,229
same,SPOT peptide array binding signal intensity,CaBbc1,1600
same,SPOT peptide array binding signal intensity,CaBem1-D1,11
same,SPOT peptide array binding signal intensity,CaBzz1-D1,520
same,SPOT peptide array binding signal intensity,CaBzz1-D2,362
same,SPOT peptide array binding signal intensity,CaCyk3,60.5
same,SPOT peptide array binding signal intensity,CaFus1,68
same,SPOT peptide array binding signal intensity,CaHof1,8.75
same,SPOT peptide array binding signal intensity,CaHse1,≤ 0
same,SPOT peptide array binding signal intensity,CaLsb1,8.5
same,SPOT peptide array binding signal intensity,CaLsb4,5270
same,SPOT peptide array binding signal intensity,CaMyo5,8
same,SPOT peptide array binding signal intensity,CaNbp2,94
same,SPOT peptide array binding signal intensity,CaRvs167,700
same,SPOT peptide array binding signal intensity,CaRvs167-3,1
same,SPOT peptide array binding signal intensity,CaSho1,7
same,SPOT peptide array binding signal intensity,CaSla1-D1-D2,906
same,SPOT peptide array binding signal intensity,CaSla1-D3,≤ 0
same,SPOT peptide array binding signal intensity,ScAbp1,109
same,SPOT peptide array binding signal intensity,ScBbc1,726
same,SPOT peptide array binding signal intensity,ScBem1-D1,3
same,SPOT peptide array binding signal intensity,ScBzz1-D1,10.5
same,SPOT peptide array binding signal intensity,ScBzz1-D2,9
same,SPOT peptide array binding signal intensity,ScCyk3,16
same,SPOT peptide array binding signal intensity,ScFus1,≤ 0
same,SPOT peptide array binding signal intensity,ScHof1,9.75
same,SPOT peptide array binding signal intensity,ScHse1,70
same,SPOT peptide array binding signal intensity,ScLsb1,232
same,SPOT peptide array binding signal intensity,ScLsb2,202
same,SPOT peptide array binding signal intensity,ScLsb3,6300
same,SPOT peptide array binding signal intensity,ScLsb4,2060
same,SPOT peptide array binding signal intensity,ScMyo3,≤ 0
same,SPOT peptide array binding signal intensity,ScMyo5,≤ 0
same,SPOT peptide array binding signal intensity,ScNbp2,20
same,SPOT peptide array binding signal intensity,ScPex13,1080
same,SPOT peptide array binding signal intensity,ScRvs167,2000
same,SPOT peptide array binding signal intensity,ScSho1,≤ 0
same,SPOT peptide array binding signal intensity,ScSla1-D1-D2,760
same,SPOT peptide array binding signal intensity,ScSla1-D3,11
same,SPOT peptide array binding signal intensity,SpAbp1-D1,16
same,SPOT peptide array binding signal intensity,SpBbc1,104
same,SPOT peptide array binding signal intensity,SpBzz1-D1,877
same,SPOT peptide array binding signal intensity,SpBzz1-D2,≤ 0
same,SPOT peptide array binding signal intensity,SpCyk3,9
same,SPOT peptide array binding signal intensity,SpHof1,178
same,SPOT peptide array binding signal intensity,SpHof1-2,78.5
same,SPOT peptide array binding signal intensity,SpHof1-3,66.5
same,SPOT peptide array binding signal intensity,SpHse1,8.25
same,SPOT peptide array binding signal intensity,SpLsb1,712
same,SPOT peptide array binding signal intensity,SpLsb4,4540
same,SPOT peptide array binding signal intensity,SpMyo1,113
same,SPOT peptide array binding signal intensity,SpNbp2,1.5
same,SPOT peptide array binding signal intensity,SpPex13,3
same,SPOT peptide array binding signal intensity,SpRvs167,1970
same,SPOT peptide array binding signal intensity,SpSla1-D1-D2,15.5
same,SPOT peptide array binding signal intensity,SpSla1-D3,≤ 0
